According to PubChem BioAssay (Tox21):
Records with an inconclusive call do not appear. Where a structure was tested more than once in an assay, its records may differ in their call. The source made the active and inactive calls. Unless noted, the call rests on the fitted dose curve; in most records, active means well fitted curve in the direction sought with a large enough effect in the repeat runs; inconclusive means weak or mixed curves; inactive means no such curve, though single readings can be large; an effect the other way counts as inactive or inconclusive.

Experiments:
[1] = qHTS assay to identify small molecule antagonists of the glucocorticoid receptor (GR) signaling pathway - cell viability counter screen (AID 720693); conditions: GR-bla HeLa viability, CellTiter-Glo luminescence, 18 h, with 5 nM dexamethasone present; series mostly up to 58.5 µM; further: nearly all actives have a fitted effect of over 55% in size
[2] = qHTS assay for identifying genotoxic compounds that show differential cytotoxicity against isogenic chicken DT40 cell lines with known DNA damage response pathways - wild type cell line (AID 743012); conditions: DT40 wild type chicken cells viability, CellTiter-Glo, 40 h; series mostly up to 68.4 µM; further: nearly all actives have a fitted effect of over 60% in size; further: potency means the concentration at half of the fitted maximal effect
Summary of the method: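 Wild-type DT40 cells (300/well) exposed to compounds for 40 hours at 37 C/5% CO2. Viability read by CellTiter-Glo luminescence after 30 min at room temperature.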

[3] = qHTS assay to identify small molecule antagonists of the androgen receptor (AR) signaling pathway - cell viability counter screen (AID 743033; further: nearly all actives have a fitted effect of over 45% in size); conditions: AR-bla HEK293 viability, CellTiter-Glo luminescence, 16 h; series mostly up to 58.5 µM
[4] = qHTS assay to identify small molecule antagonists of the androgen receptor (AR) signaling pathway using the MDA cell line - cell viability counter screen (AID 743041; further: nearly all actives have a fitted effect of over 45% in size; further: potency means the concentration at half of the fitted maximal effect); conditions: MDA-kb2 viability, CellTiter-Fluor, 16 h, cells co-treated with R1881 androgen agonist; series mostly up to 70.3 µM
Summary of the method: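 R1881-driven MDA-kb2 AR-luc cells, 3,000/well, were dosed with library compounds for 16 h; cell health came from CellTiter-Fluor fluorescence in the reporter wells.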

[5] = qHTS assay for identifying genotoxic compounds that show differential cytotoxicity against isogenic chicken DT40 cell lines with known DNA damage response pathways - Rad54/Ku70 mutant cell line (AID 743015); conditions: DT40 Rad54/Ku70 mutant viability, CellTiter-Glo, 40 h; series mostly up to 66.8 µM; further: nearly all actives have a fitted effect of over 60% in size
[6] = qHTS assay for identifying genotoxic compounds that show differential cytotoxicity against isogenic chicken DT40 cell lines with known DNA damage response pathways - Rev3 mutant cell line (AID 743014); conditions: chicken DT40 Rev3-/- viability, CellTiter-Glo, 40 h; series mostly up to 68.4 µM; further: nearly all actives have a fitted effect of over 55% in size; further: potency means the concentration at half of the fitted maximal effect
[7] = target: Androgen receptor (Homo sapiens) (UniProt P10275); test: qHTS assay to identify small molecule antagonists of the androgen receptor (AR) signaling pathway (AID 743035; active means well fitted inhibition curve with a large enough effect in the signal ratio in the repeat runs, not every such curve was filed as active; the % refers to the signal ratio); conditions: HEK293 AR-UAS-bla, R1881-stimulated, beta-lactamase FRET, 16 h; series mostly up to 58.5 µM
Chain of Androgen receptor (Homo sapiens) (P10275 whole entry, looked up): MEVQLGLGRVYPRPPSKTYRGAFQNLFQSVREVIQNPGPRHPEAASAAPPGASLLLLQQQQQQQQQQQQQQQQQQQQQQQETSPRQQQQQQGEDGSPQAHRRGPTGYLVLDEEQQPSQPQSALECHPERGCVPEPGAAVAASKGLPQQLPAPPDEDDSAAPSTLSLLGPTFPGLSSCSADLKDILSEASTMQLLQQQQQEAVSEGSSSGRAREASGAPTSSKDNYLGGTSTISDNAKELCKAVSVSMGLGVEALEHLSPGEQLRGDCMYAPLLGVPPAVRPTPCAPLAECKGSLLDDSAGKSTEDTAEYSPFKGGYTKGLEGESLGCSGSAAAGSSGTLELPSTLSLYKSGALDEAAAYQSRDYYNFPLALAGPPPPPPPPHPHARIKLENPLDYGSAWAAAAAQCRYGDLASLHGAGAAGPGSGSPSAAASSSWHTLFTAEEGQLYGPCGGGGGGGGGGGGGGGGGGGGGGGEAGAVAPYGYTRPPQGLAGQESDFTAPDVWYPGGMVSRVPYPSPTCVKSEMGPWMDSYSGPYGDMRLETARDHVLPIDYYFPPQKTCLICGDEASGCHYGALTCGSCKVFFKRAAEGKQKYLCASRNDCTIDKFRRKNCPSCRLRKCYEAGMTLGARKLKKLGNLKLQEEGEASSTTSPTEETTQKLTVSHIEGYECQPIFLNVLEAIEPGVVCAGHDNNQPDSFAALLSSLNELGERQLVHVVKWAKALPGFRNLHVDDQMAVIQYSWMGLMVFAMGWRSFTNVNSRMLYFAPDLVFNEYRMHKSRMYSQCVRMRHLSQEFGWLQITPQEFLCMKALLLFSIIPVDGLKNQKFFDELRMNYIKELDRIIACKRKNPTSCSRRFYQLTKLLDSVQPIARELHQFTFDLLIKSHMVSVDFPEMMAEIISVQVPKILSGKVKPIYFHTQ
Summary of the method: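 HEK293 cells stably carrying UAS-beta-lactamase reporter, 2,000/well, given compounds plus R1881 agonist and incubated 16 h at 37C. LiveBLAzer B/G FRET substrate then added for 2 h at room temperature before fluorescence reading.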

[8] = target: Androgen receptor (Homo sapiens) (UniProt P10275); test: qHTS assay to identify small molecule agonists of the androgen receptor (AR) signaling pathway (AID 743036; active means well fitted activation curve with a large enough effect in the signal ratio in the repeat runs, with a control signal flat, not every such curve was filed as active; the % refers to the signal ratio); conditions: HEK293 AR-UAS-bla GripTite, beta-lactamase FRET ratio, 16 h; series mostly up to 62.4 µM
Summary of the method: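 Fluorescence from a beta-lactamase FRET substrate served as read-out in AR-UAS-bla GripTite HEK293 cells. Cells were treated with DMSO-dissolved compounds for 16 h at 37C, then with LiveBLAzer B/G substrate for 2 h at room temperature.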

[9] = target: Androgen receptor (Homo sapiens) (UniProt P10275); test: qHTS assay to identify small molecule agonists of the androgen receptor (AR) signaling pathway using the MDA cell line (AID 743040; further: nearly all actives have a fitted effect of over 20% in size); conditions: MDA-kb2 AR-luc cells, MMTV luciferase, 16 h, stronger effect = higher value; series mostly up to 70.3 µM
Summary of the method: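 After a 5 h incubation at 37C and 0% CO2, MDA-kb2 reporter cells were dosed with compounds in DMSO and kept 16 h under the same conditions. Luciferase activity was then read as luminescence with ONE-Glo.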

[10] = target: Androgen receptor (Homo sapiens) (UniProt P10275); test: qHTS assay to identify small molecule antagonists of the androgen receptor (AR) signaling pathway using the MDA cell line (AID 743042; further: nearly all actives have a fitted effect of over 55% in size); conditions: MDA-kb2 AR-luc, MMTV luciferase, R1881 antagonist, 16 h; series mostly up to 70.3 µM
Summary of the method: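 Antagonist mode: compounds plus R1881 agonist added to MDA-kb2 AR-luc cells, incubated 16 h at 37C. Luciferase reporter luminescence quantified, with multiplexed CellTiter-Fluor readout for cell viability.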

Measured: Potency

C[Si](Cl)(c1ccccc1)c1ccccc1
inactive: [1] | [2] | [3] | [4]

OC1CCC(C2CCCCC2)CC1 (stereo unspecified)
inactive: [1] | [2] | [3] | [4]

CCCCOC(=O)CO
inactive: [1] | [2] | [5] | [3] | [4]

CCCCCc1ccc(Cl)cc1
inactive: [1] | [2] | [6] | [3] | [4]

COCCOc1cc2cc(C(=O)NC3CCN(C(C)C)CC3)n(CC(=O)Nc3ccc(Cl)cn3)c2cn1
inactive: [1] | [6] | [3]

CCOC(=O)NNc1ccc(N(CC)CC(C)O)nn1 (stereo unspecified)
inactive: [1] | [3]
active: [6] 23.7 µM

CCN(CCN)c1cccc(C)c1
69.2 µM (active) and inactive: [2]
inactive: [1] | [5] | [3] | [4]

Cl[Si](Cl)(c1ccccc1)c1ccccc1
inactive: [1] | [6] | [5] | [3] | [4]

ClCCl
not listed: [2]
inactive: all other assays above

O=C(Nc1ccc2c(O)c(N=Nc3ccc(N=Nc4ccc(S(=O)(=O)O)cc4)cc3)c(S(=O)(=O)O)cc2c1)c1ccccc1
inactive: [1] | [2] | [3]
active: [4] 24.3 µM

CC(C)NC[C@@H](O)COc1ccc(CC(N)=O)cc1
inactive: [1] | [2] | [6] | [4]
